MBNL1-CUG inh – MBNL1-poly(CUG) RNA binding inhibition; Q9NR56; TR-FRET MBNL1-His/biotin-(CUG)12 binding, 665/545 ratio; Potency, µM (titrated, usually from 57.5 µM), most hits filed as inhibitors; hit rate 0.036% among 280,000; AID 2675; active = well fitted inhibition curve with a large enough effect in the signal ratio, with a control signal flat, not every such curve was filed as active; inconclusive = small, poorly fitted or top-dose-only effect, or effect the other way, or a change in a side signal; inactive = no such curve, though single readings can be large or run the other way; the % refers to the signal ratio
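Compounds (final 92 nM to 58 uM) are added to His-tagged MBNL1 and biotin-(CUG)12, then terbium anti-His antibody and streptavidin-XL665 (5 nM final). After 60 min at room temperature, the 665/545 nm ratio is read.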
Six1-Eya2 inh – Six1/Eya2 interaction inhibition | Q15475+O00167 | AlphaScreen GST-Six1/His-Eya2 binding, biochemical; hits give low values | activity change, % (no concentration beside the values) | hit rate 0.56% among 360,000 | AID 651725; in the data active = activity change below about -65%; inconclusive = mostly about -30% to -63%
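Compounds are tested against tagged Six1 and Eya2 proteins bridged by glutathione donor and nickel acceptor beads; after a one-hour incubation at 37 °C without light, AlphaScreen emission is recorded.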
RORg inh – blocks mouse ROR gamma transcriptional activity. P51450. Drosophila S2 Gal4-RORgamma UAS-luciferase reporter, 20 h. Potency, µM (series often up to 53.6 µM), hits mostly inhibitors. hit rate 5.4% among 310,000; note: nearly all actives have a fitted effect of over 60% in size
Target sequence (P51450 whole entry, looked up, the tested form may be a part): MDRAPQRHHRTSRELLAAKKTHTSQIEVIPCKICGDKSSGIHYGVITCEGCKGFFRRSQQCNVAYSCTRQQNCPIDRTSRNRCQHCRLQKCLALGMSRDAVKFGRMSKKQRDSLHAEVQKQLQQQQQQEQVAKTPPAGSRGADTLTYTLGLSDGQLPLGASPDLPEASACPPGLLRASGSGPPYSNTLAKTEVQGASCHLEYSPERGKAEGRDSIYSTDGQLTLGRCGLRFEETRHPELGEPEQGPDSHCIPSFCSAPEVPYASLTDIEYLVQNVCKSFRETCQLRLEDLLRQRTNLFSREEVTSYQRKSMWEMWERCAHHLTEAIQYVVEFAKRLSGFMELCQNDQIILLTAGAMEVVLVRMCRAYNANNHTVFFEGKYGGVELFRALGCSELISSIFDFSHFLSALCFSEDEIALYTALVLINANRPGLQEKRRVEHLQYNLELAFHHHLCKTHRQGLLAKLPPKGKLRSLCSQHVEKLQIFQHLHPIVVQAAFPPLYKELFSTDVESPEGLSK
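Stable Schneider cell line, Gal4 DNA-binding domain fused to ROR gamma, UAS-luciferase. Cmpd 1 hr RT → CuSO4 700 uM final → 20 hr RT → luciferase reagent 10 min → luminescence.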
CBFb RUNX1 block – inhibitors of human CBF-beta and RUNX1 interaction | Q01196+Q13951 | 230,000 tested, under 10 active | Potency, µM (doses to about 59.8 µM), actives largely listed as inhibitors | AlphaScreen CBFb-His/RUNX1-biotin binding, biochemical
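Compounds were screened at multiple concentrations against a preformed CBF-beta(His)/RUNX1(biotin) complex (30 nM of each) for 15 min at room temperature, followed by 90 min with nickel and streptavidin beads and AlphaScreen reading.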
Gal4-VP16 FLuc – counter-screen for ROR gamma inhibitors: Gal4-VP16 reporter; Drosophila S2 Gal4-VP16 UAS-luciferase, luminescence, 20 h; Potency, µM (doses to about 53.6 µM), actives largely listed as inhibitors; hit rate 3.5% among 310,000; AID 2546;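 note: Gal4-VP16 expression switched on by copper sulfate through the metallothionein promoter; nearly all actives have a fitted effect of over 50% in size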
CtBP-E1A inh – CtBP/E1A binding inhibition; AlphaScreen GST-E1A/His-CtBP binding, 1536-well; hits give low values; activity change, % (no concentration beside the values); hit rate 0.49% among 340,000; AID 651724; in the data active = activity change below about -65%; inconclusive = mostly about -30% to -63%
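GST-E1A and His-tagged CtBP (125 nM each as 5X stock) were preincubated with pin-transferred compound for 2 h at 37 °C in the dark, then glutathione donor and nickel acceptor beads were added for 1 h before AlphaScreen reading.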
Of the large screens only hits and unclear results are named; the others gave an inactive call. Only some compounds are listed: those with a hit (about 5.5% of all), similar ones and a draw of the others. Unless noted, calls come from the whole dose curve; as a rule, active = well fitted curve in the direction sought with a large enough effect; inconclusive = small, poorly fitted or top-dose-only effect, or another doubt; inactive = no such curve, though single readings can be large; an effect the other way counts as inactive or inconclusive.

CCN(CC)C(=O)C1=C(C)N(CCC2=CCCCC2)C(=O)C(CC(=O)NCc2cccc3ccccc23)C1 (configuration not stated)	none (no result: MBNL1-CUG inh, RORg inh, CBFb RUNX1 block, Gal4-VP16 FLuc)
Cc1c(Cl)cccc1-n1c(SCC(=O)N2CCC(C(=O)O)CC2)nc2ccccc2c1=O	none (no result: CBFb RUNX1 block)
COc1ccc2oc(C(=O)Nc3nc4ccccc4[nH]3)c(C)c2c1	RORg inh inconclusive, Gal4-VP16 FLuc 2.8µM (no result: CtBP-E1A inh)
COc1ccc(CN=C(Nc2ccccc2)SC2CC(=O)NC2=O)cc1 (configuration not stated)	RORg inh 13µM, CBFb RUNX1 block inconclusive
CN(C(=O)CSc1nnc(COc2ccccc2F)n1N)C1CCS(=O)(=O)C1 (configuration not stated)	none (no result: MBNL1-CUG inh, RORg inh, CBFb RUNX1 block, Gal4-VP16 FLuc)
Brc1cc2c(cc1CSc1ncccn1)OCO2	none (no result: CBFb RUNX1 block)
O=C(O)c1ccc(COc2ccccc2Cl)cc1	none
CC(C)C[C@H](NC(=O)[C@H](Cc1ccccc1)C[C@@H](O)[C@H](Cc1ccccc1)NC(=O)OC(C)(C)C)C(=O)N[C@@H](Cc1ccccc1)C(N)=O	RORg inh inconclusive, Gal4-VP16 FLuc inconclusive (no result: MBNL1-CUG inh, Six1-Eya2 inh, CtBP-E1A inh)
CC[C@]12c3[nH]c4cc(CCC(=O)N(C)C)ccc4c3CCN1C(=O)[C@@H](CC(=O)NCc1cccc(C(F)(F)F)c1)C[C@@H]2C(=O)N1CCN(C(=O)c2ccco2)CC1	none (no result: MBNL1-CUG inh, RORg inh, CBFb RUNX1 block, Gal4-VP16 FLuc)
CCCCCCCCN=C(N)c1ccc(C(=O)OCC2CCCCC2)cc1	RORg inh 7.94µM (no result: MBNL1-CUG inh, Six1-Eya2 inh, CtBP-E1A inh)
Cc1cccc(N2C(=O)CC(Sc3ncn[nH]3)C2=O)c1 (configuration not stated)	RORg inh 13µM
COc1cccc(C(=O)c2sc(NC(C)C)nc2N)c1	RORg inh inconclusive, Gal4-VP16 FLuc 11µM
COc1ccc(Nc2ccnc3ccccc23)cc1	MBNL1-CUG inh inconclusive
CCNC(=S)NNC(=O)c1cc(-c2ccc(OC)cc2)nc2ccccc12	RORg inh 1.4µM, Gal4-VP16 FLuc 3.5µM
Cc1nc2ccccc2n1CC(=O)NC1CCCCCC1	Gal4-VP16 FLuc 20µM (no result: CtBP-E1A inh)
CCOc1cc(NC(=S)NCC2CCCO2)c(OCC)cc1NC(=O)c1ccccc1F (configuration not stated)	RORg inh 3.2µM, Gal4-VP16 FLuc 7.9µM
O=C(c1ccc(Cl)c(S(=O)(=O)N2CCOCC2)c1)N(c1ccccn1)C1CCCCC1	none
CC(C)(C)c1cn(-c2ccccc2)c(=S)[nH]1	RORg inh 7.08µM, Gal4-VP16 FLuc 7.94µM
C=C1C(=O)O[C@@H]2C3OC3(C)CC/C=C(\C)CC[C@@H]12 (some centres not stated)	RORg inh inconclusive, CBFb RUNX1 block inconclusive, Gal4-VP16 FLuc 28µM (no result: MBNL1-CUG inh, Six1-Eya2 inh, CtBP-E1A inh)
CC1=CC2=NC(=O)/C(=C/c3cccn3Cc3ccccc3)C(=N)N2O1	MBNL1-CUG inh inconclusive, RORg inh 12.6µM, Gal4-VP16 FLuc inconclusive
COc1ccc([C@@H]2CC(=O)c3c(O)cc(O[C@H]4O[C@@H](CO[C@H]5O[C@@H](C)[C@@H](O)[C@@H](O)[C@@H]5O)[C@@H](O)[C@@H](O)[C@@H]4O)cc3O2)cc1O	none (no result: MBNL1-CUG inh, Six1-Eya2 inh, CtBP-E1A inh)
CC(C)c1c(C(=O)N/N=C/c2ccc3c(c2)OCO3)nnn1-c1nonc1N	none (no result: CBFb RUNX1 block)
CCn1c(NC(=O)c2ccccc2)nc2ccccc21	RORg inh 0.32µM, Gal4-VP16 FLuc 2.5µM
Cn1c(CC(=O)Nc2ccc(Cl)c(Cl)c2)n[nH]c1=S	none
COc1cccc2c1OCC(C(=O)Nc1nccs1)=C2	MBNL1-CUG inh inconclusive, RORg inh 11µM, Gal4-VP16 FLuc inconclusive (no result: CBFb RUNX1 block, CtBP-E1A inh)
Cc1cc(C(=O)NC(=S)Nc2cccc(NC(=O)C(C)C)c2)ccc1[N+](=O)[O-]	RORg inh 10µM, Gal4-VP16 FLuc inconclusive
COc1cccc2cc(C(C)N(CCCN3CCOCC3)C(=S)Nc3ccc(C)cc3)oc12 (configuration not stated)	none
CCN(CC)CCNC(=O)c1ccc(CS(=O)(=O)c2ccccc2C)o1	none (no result: CBFb RUNX1 block)

High-throughput results deposited in PubChem by National Center for Advancing Translational Sciences (NCATS).
